Results as given in PubChem BioAssay (Tox21).
Values without a mark were called inactive. Entries that show only a call come without a potency. The source made the active and inactive calls. The call rests on the fitted dose curve.

The compounds below were run against Gonadotropin-releasing hormone receptor (Homo sapiens) (UniProt P30968) (assay: Human gonadotropin-releasing hormone receptor (GnRHR) small molecule agonists, calcium flux assay in GnRHR-HEK293 cells (AID 1920063; further: nearly all actives have a fitted effect of over 35% in size)). Conditions: calcium flux fluorescence, agonist mode; series mostly up to 57.6 µM.
Text: National Center for Advancing Translational Sciences [NCATS]
Division of Preclinical Innovation [DPI]
U.S. Environmental Protection Agency [EPA]
National Institutes of Environmental Health Sciences [NIEHS]
National Toxicology Program [NTP]
U.S. Food and Drug Administration [FDA]
Gonadotropin-releasing hormone receptor (GnRHR) is a G-protein-coupled receptor (GPCR) and acts (through phospholipase C) to increase intracellular inositol trisphosphate and then release intracellular calcium stores. Cell-based GnRHR-Hek293 calcium influx assay is using HEK293 cells that have been genetically engineered to express the human GnRHR, which activity can be measured by calcium signaling. A compound/drug can activate (agonist) GnRHR that can be monitored by levels of intracellular calcium.
GnRHR-HEK293 cells developed by Codex Corp contain human GnRHR reporter gene, which was stably integrated into HEK 293 cells. The compound activation can be detected by fluorescence intensity via calcium flux assay. This cell line has been used to screen the Tox21 10K compound library to identify GnRHR agonists.
GnRHR-Hek293 cells were dispensed at 1500cells/4uL/well in 1536-well black wall/clear bottom plates using a multidrop dispenser. After the assay plates were incubated at a 37 C/5% CO2 incubator for 18 hours, 4 uL of Calcium Dye Solution was added to each well. The plates were incubated at 37 C for 1 hour. For agonist mode, 23 nL of compounds dissolved in DMSO, positive controls or DMSO only was transferred to the assay plate by a pin tool station. The fluorescence intensity in the plates was measured using FDSS 7000EX kinetic plate reader with a filter set of Ex/Em=480/540 for 3 min at 1 sec intervals. Each test compound was measured at 15 concentrations and in triplicates.

Sequence of Gonadotropin-releasing hormone receptor (Homo sapiens) (P30968 whole entry, looked up): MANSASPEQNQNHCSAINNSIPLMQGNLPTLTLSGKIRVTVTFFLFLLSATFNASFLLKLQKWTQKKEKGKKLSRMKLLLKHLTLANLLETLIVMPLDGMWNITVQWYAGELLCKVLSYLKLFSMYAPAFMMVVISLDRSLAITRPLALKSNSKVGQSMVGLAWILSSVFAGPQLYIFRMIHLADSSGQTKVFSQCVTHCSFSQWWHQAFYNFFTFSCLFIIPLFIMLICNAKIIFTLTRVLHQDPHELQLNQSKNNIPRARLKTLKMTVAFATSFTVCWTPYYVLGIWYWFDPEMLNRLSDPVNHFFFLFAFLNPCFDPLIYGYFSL

SMILES | Potency | activity change
OC1(c2ccc(Cl)c(C(F)(F)F)c2)CCN(CCCC(c2ccc(F)cc2)c2ccc(F)cc2)CC1 | inactive | 
CCCCCCCCOS(=O)(=O)O | inactive | 
CCCN1C[C@H](CSC)C[C@@H]2c3cccc4[nH]cc(c34)C[C@H]21 | inactive | 
Cc1c(N)cccc1[N+](=O)[O-] | inactive | 
CCCCCCCCCCCCCCCC(=O)OC[C@H](O)[C@H]1OC(=O)C(O)=C1O | inactive | 
O=C(Nc1ccc(Cl)c(Cl)c1)C1CC1 | inactive | 
CC(=O)O[C@@H]1CC2CCC1(C)C2(C)C (stereo not given in full) | inactive | 
c1cc(N(CC2CO2)CC2CO2)ccc1Cc1ccc(N(CC2CO2)CC2CO2)cc1 (stereo not given) | inactive | 
Nc1ccc(C(=O)O)c(O)c1 | inactive | 
CCCCCCCCCI | inactive | 
CC(C)(O)CCC(C)(C)O | inactive | 
CCCCCCCCCCCCCCC1CO1 (stereo not given) | inactive | 
CC(C)(O)CCCC1=CCC(C=O)CC1 (stereo not given) | inactive | 
COC(=O)c1cc(C(=O)OC)cc(S(=O)(=O)O)c1 | inactive | 
COC(=O)C1CC(=O)C(C(=O)OC)CC1=O (stereo not given) |  | 0.483% [at 5.22 µM, hits give high values]
CC(C)(O)c1ccc(CNC(=O)c2cccnc2Oc2ccc3nonc3c2)cc1 | inactive | 
CN(C)CCCSc1ccccc1NC(=O)/C=C/c1ccccc1 | inactive | 
CN(C)C(=O)CNC(=O)Cc1ccccc1 | inactive | 
CCN(CC)C(=O)N(CC)CC | inactive | 
CCCNC(C)C(=O)Nc1ccccc1C (stereo not given) | inactive | 

SMILES | Potency | activity change
C=CC1CO1 (stereo not given) | inactive | 
C=CC(=O)O | inactive | 
Cc1oc(=O)oc1COC(=O)[C@@H]1N2C(=O)[C@@H](NC(=O)[C@H](N)c3ccccc3)[C@H]2SC1(C)C | inactive | 
OC1CCCc2ccccc21 (stereo not given) | inactive | 
CC1(C)S[C@@H]2[C@H](NC(=O)Cc3ccccc3)C(=O)N2[C@H]1C(=O)O (tested in a mixture with another compound) | inactive | 
O=C(O)CC(C(=O)O)S(=O)(=O)O (stereo not given) | inactive | 
COc1ccc2nc(SCc3ncc(C)c(OC)c3C)[nH]c2c1 | inactive | 
Cc1ccc2c(c1)C(=O)c1ccccc1C2=O | inactive | 
O=C(O)c1ccc(Cl)c(Cl)c1 | inactive | 
CCNC(=O)C1CC(C)CCC1C(C)C (stereo not given) | inactive | 
O=C(O)CCC(=O)OC[C@@H](NC(=O)C(Cl)Cl)[C@H](O)c1ccc([N+](=O)[O-])cc1 | inactive | 
O=C1CC2(CCCC2)CC(=O)N1CCNCC1COc2ccccc2O1 (stereo not given) | inactive | 
NS(=O)(=O)c1cc2c(cc1C(F)(F)F)NCNS2(=O)=O | inactive | 
CNCc1ccccc1 | inactive | 
CC(=O)OC(C)(C)Cc1ccccc1 | inactive | 
Cc1cccc(C)c1C | inactive | 
CCCCCCOC(=O)CCCCC | inactive | 
O=C(c1ccc(F)cc1)C1CCN(CCn2c(=O)[nH]c3ccccc3c2=O)CC1 | inactive | 
CC(=O)CC(=O)OC(C)(C)C | inactive | 
CCOC(=O)Cn1cccc1-c1nc(-c2ccc(OC)cc2)c(-c2ccc(OC)cc2)s1 | inactive | 
